Data from PubChem BioAssay AID602448 (National Center for Advancing Translational Sciences (NCATS), 2012).
The source made the active and inactive calls.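 How the source made its calls: active means max inhibition of at least 60%; inconclusive means max inhibition above 30% but below 60%; inactive means max inhibition of 30% or less.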

Target: Follicle-stimulating hormone receptor (Homo sapiens) (UniProt P23945)
Assay: qHTS for antagonists of the Thyroid Stimulation Hormone Receptor: Hit Validation with Follickle Stimulating Hormone Receptor (FSHR)
Settings: FSHR-expressing cells, cAMP HTRF, antagonist counterscreen; hits give high values
Source text: The thyroid-stimulating hormone receptor (TSHR) is a member of the 7 trans-membrane-spanning receptor (7TMR) family of cell surface receptors. TSHR-mediated hyperthyroidism is important in thyroid pathology. The development of small molecule antagonists of TSHR may lead to therapeutic approaches for TSHR-mediated hyperthyroidism caused by constitutively activating mutations or stimulating auto-antibodies associated with Graves' disease. Graves' disease is the leading cause of hyperthyroidism and is caused by autoantibodies that stimulate TSHR (TsAbs) causing thyroid growth and unregulated overproduction of thyroid hormones and existing treatments have liabilities (agranulocytosis). In addition, TSHRs are known to be expressed in multiple extrathyroidal tissues including bone, brain, kidney, testis, fat and cells of the immune system but the role of the TSHR in these tissues is not clear. Therefore, TSHR antagonists/inverse agonists could be used as probes of extrathyroidal TSHR function. Finally, TSHR inverse agonists, which are a subclass of antagonists that inhibit agonist-independent (or basal or constitutive) TSHR signaling, could be used to inhibit TSH-independent signaling in patients with recurrent or metastatic thyroid cancer who are receiving thyroid hormone to suppress TSH. […]

Chain of Follicle-stimulating hormone receptor (Homo sapiens) (P23945 whole entry, looked up): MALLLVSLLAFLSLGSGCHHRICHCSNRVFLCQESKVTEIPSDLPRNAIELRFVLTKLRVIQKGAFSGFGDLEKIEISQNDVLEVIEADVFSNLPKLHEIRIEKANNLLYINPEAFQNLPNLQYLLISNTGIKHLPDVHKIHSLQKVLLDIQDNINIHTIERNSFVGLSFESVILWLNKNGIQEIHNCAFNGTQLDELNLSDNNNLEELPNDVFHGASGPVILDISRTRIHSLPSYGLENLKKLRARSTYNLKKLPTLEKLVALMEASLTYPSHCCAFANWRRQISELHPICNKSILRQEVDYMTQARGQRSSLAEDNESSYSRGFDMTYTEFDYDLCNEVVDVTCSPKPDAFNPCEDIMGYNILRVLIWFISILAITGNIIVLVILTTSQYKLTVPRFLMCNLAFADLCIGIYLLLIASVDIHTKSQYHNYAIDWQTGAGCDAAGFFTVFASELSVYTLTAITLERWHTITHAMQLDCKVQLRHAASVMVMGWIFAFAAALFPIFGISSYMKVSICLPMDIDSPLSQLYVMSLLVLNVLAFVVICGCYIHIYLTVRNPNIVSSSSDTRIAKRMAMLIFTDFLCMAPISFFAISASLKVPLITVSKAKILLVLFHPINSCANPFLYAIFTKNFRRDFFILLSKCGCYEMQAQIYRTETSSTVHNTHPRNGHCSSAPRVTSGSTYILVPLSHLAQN

## COC(=O)C1=C(c2ccc(-c3ccccc3)c(F)c2)C[C@@H]2CC[C@H]1N2C(=O)NCCOc1ccccc1
  max inhibition: 79.5% (active)
